Compound activity (PubChem)
Vaccinia mCherry: inhibitors of vaccinia virus infection (mCherry reporter signal); Potency, µM (highest dose often 36.5 µM), inactives show at the top dose activity change, negative = inhibition, usual class: inhibitors; Vaccinia virus mCherry reporter infection, fluorescence; hit rate 0.63% among 310,000; AID 720579; calls by dose curve; tested in A549 cells; further: potency means the concentration at half of the fitted maximal effect; nearly all actives have a fitted effect of over 35% in size
Vaccinia Venus: vaccinia inhibition (Venus reporter). Potency, µM (top dose mostly 36.5 µM), without a hit: at the top dose activity change, negative = inhibition, actives largely listed as inhibitors. Vaccinia virus Venus reporter expression, fluorescence. AID 720580. hit rate 0.46% among 330,000; calls by dose curve; tested in A549 cells; further: potency means the concentration at half of the fitted maximal effect; nearly all actives have a fitted effect of over 30% in size
MARV entry inh: Marburg virus entry inhibition. Marburg virus pseudotyped entry inhibition, cell reporter. Potency, µM (series often up to 37.8 µM), inactives show at the highest dose activity change, negative = inhibition, actives largely listed as inhibitors. hit rate 1.8% among 300,000; calls by dose curve; tested in HEK293 cells; further: potency means the concentration at half of the fitted maximal effect
HCMV antiviral: blocks human cytomegalovirus replication | hit rate 4.5% among 410,000 | activity change, negative = inhibition, % at 57.5 µM | HFF cells, HCMV-luciferase reporter, 72 h; active compounds read low; in the data active means activity change below about -60%; inconclusive means no clear call, values can overlap the other calls; inactive means above about -39%
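Steps: HFFs plated, 16 h 37C; compounds added; HCMV-luciferase added to MOI 1 PFU/cell; 72 h 37C; OneGlo reagent, 5 min room temperature; luminescence read, normalized to controls.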
FMDV inh: antivirals against foot and mouth disease virus; FMDV antiviral cell-based qHTS; Potency, µM (doses to about 57.9 µM), for the others: top-dose activity change, negative = inhibition, hits mostly inhibitors; hit rate 1.2% among 410,000; AID 1159524; calls by dose curve; tested in HEK293T cells; further: read-out not given here; potency means the concentration at half of the fitted maximal effect; nearly all actives have a fitted effect of over 45% in size
LASV entry inh: blocks Lassa virus binding to or entry into cells | Lassa virus pseudotype entry inhibition, cell reporter | Potency, µM (series often up to 37.9 µM), without a hit: at the highest dose activity change, negative = inhibition, actives largely listed as inhibitors | hit rate 1.2% among 300,000; calls by dose curve; tested in HEK293 cells; further: potency means the concentration at half of the fitted maximal effect; nearly all actives have a fitted effect of over 50% in size
An asterisk follows results filed as active; i = inactive; ? = inconclusive; / = no result given; [ ] = remark or other dose. This is a sample that favours compounds with a hit; in the whole collection about 6.5% have one here. On the % scale 0 is the no-effect control and ±100 the full control effect.

SMILES	Vaccinia mCherry	Vaccinia Venus	MARV entry inh	HCMV antiviral	FMDV inh	LASV entry inh
COc1ccc2c(c1)CCC1C2CC[C@@]2(C)C(O)CCC12 (some centres not stated)	-2%	10%	/	/	11%	/
CCCCC[n+]1ccn(C2=C([O-])c3ccccc3C(=O)/C2=N\S(=O)(=O)c2ccccc2)c1	?	?	22µM*	-77*	?	?
NS(=O)(=O)c1ccc(N=Nc2c(-c3ccccc3)[nH]n(-c3nc(-c4ccccc4)cs3)c2=O)cc1	i	-18%	22µM*	-37	-20%	?
CCCCN=C1NN=C(c2ccc3c(c2)OCCO3)CS1	-15%	-14%	?	-4	?	7.9µM*
O=C(Cc1ccccc1[N+](=O)[O-])c1ccccc1	/	/	/	-6	/	/
CC1(C)Cc2c(ccc3ccccc23)C(c2cc3ccccc3oc2=O)=N1	/	/	5.8µM*	-25	-11%	13µM*
CC(=O)O[C@H]1CC[C@@]2(C)C(=CC[C@H]3[C@@H]4CC[C@H](C(C)=O)[C@@]4(C)CC[C@@H]32)C1	i	-6%	/	24	?	/
O=C(Nc1ccc(Cl)cc1)C1CCN(c2nc3ccccc3nc2C(F)(F)F)CC1	6%	-11%	/	-22	-14%	8%[46.1 µM]
O=C(COc1ccc(S(=O)(=O)Nc2ccccc2)cc1)NCc1ccncc1	-3%	-16%	?	?	11%	2.6µM*
COc1cccc(-c2nc(CS(=O)(=O)CC(=O)Nc3c(C)cccc3C)c(C)o2)c1	-17%	?	2%	?	3%	/
CCCC(=O)N1CC(=O)Nc2ccc(C)cc2C1c1ccc(F)cc1 (configuration not stated)	-33%	-10%	/	-25	-20%	/
COc1ccc(N(C(=O)Nc2ccc(Cl)cc2)C2=NCCC2)cc1	-2%	-22%	-12%	-12	/	6.5µM*
CC(=O)c1nn(-c2cccc(Br)c2)cc1C(=O)c1ccc(C)cc1	/	/	-30%	-69*	8%	?
O=C(OCc1ccc(F)cc1)c1cccnc1Cl	0%	-13%	9%[46.1 µM]	-60*	-23%	5%
CCOC(=O)c1cc(-c2ccc(OC)cc2)n(CCC(=O)NCc2ccccc2OC)c1C	-16%	-8%	/	-5	7%	?
S=C(NCc1cccs1)Nc1cccc(Cl)c1Cl	i	-16%	0%	-79*	47%	?
CC(=O)OC[C@H]1O[C@H](CCO/N=C(\C)CCC(=O)OC[C@H]2O[C@H](C#Cc3ccccc3)C=C[C@@H]2Oc2ccc(C)cc2)C=C[C@@H]1OC(C)=O	/	/	21%[14.2 µM]	/	/	/
CCc1ccccc1N1C(=O)N(Cc2ccccc2C)c2ccccc2S1(=O)=O	?	?	/	-105*	17%	?
Cc1ccc(S(=O)(=O)N(Cc2nc(-c3cccc(C)c3)no2)C2CCCCC2)cc1	-18%	-21%	14%[46.1 µM]	-14	26%	25%[46.1 µM]
COc1ccc(N(C(=O)/C=C\C(=O)Nc2ccc(C)cc2)C(C(=O)NCc2ccco2)c2ccc(C)cc2)cc1 (configuration not stated)	-13%	-18%	/	-30	-10%	?
CCc1cc(C(=O)N2CCOc3ccc(CN4CCN(Cc5ccccn5)CC4)cc3C2)no1	-12%	5%	/	/	-14%	/
COc1ccccc1C(=O)Nc1ccnn1C1CCN(C(=O)c2cnsn2)CC1	-4%	-2%	-11%	-103*	40%	?
COc1ccc(Cc2c3cc(OC)c(OC)cc3cc[n+]2C)cc1OC	i	-7%	/	/	-10%	/
Cc1ccc(Cl)cc1N1CCN(C(=O)C2CCN(S(=O)(=O)c3c(C)noc3/C=C/c3ccccc3F)CC2)CC1	-8%[7.34 µM]	-10%[7.34 µM]	/	-39	-21%	11%[46.1 µM]
N#Cc1c(NC(=S)NC(=O)c2ccccc2)sc2c1CCCCC2	i	-8%	/	/	/	/
C/C(=N\NC(=O)c1nnn(-c2nonc2N)c1CN1CCc2ccccc21)c1ccccc1O	/	/	/	-98*	5%	/
C[C@@H]1CC[C@H]2C(=O)N(Cc3ccc(Cl)cc3)C[C@@H](O)CN2[C@@H]1c1ccc(Br)cc1	/	/	-15%[14.2 µM]	/	/	/
COc1ccc2c(c1)Cc1sc(NC(=O)c3cccc(C)c3)nc1-2	-10%	-4%	8%[46.1 µM]	-70*	5%	0%[46.1 µM]
CCOc1ccc(S(=O)(=O)N(C)c2ccc(OCC(=O)NCc3ccc(C(=O)OC)cc3)cc2)cc1	-23%	4%	2%[46.1 µM]	-15	0%	3.2µM*
